# Results: PubChem BioAssay (NCATS)
# Unmarked numbers belong to inactive results. Results filed as inconclusive are left out. Calls of active or inactive are those of the source. Unless noted, the call rests on the fitted dose curve; in most records, active means well fitted curve in the direction sought with a large enough effect; inconclusive means small, poorly fitted or top-dose-only effect, or another doubt; inactive means no such curve, though single readings can be large; an effect the other way counts as inactive or inconclusive.
# Columns and labels:
# [1] = target: Lysosomal acid glucosylceramidase (Homo sapiens) (UniProt P04062); assay: Glucocerebrosidase-p2 (AID 348; in the data active means potency below about 10 µM; further: potency means the concentration at half of the fitted maximal effect); conditions: purified GBA, blue fluorogenic substrate, 40 min
# Chain of Lysosomal acid glucosylceramidase (Homo sapiens) (P04062 whole entry, looked up): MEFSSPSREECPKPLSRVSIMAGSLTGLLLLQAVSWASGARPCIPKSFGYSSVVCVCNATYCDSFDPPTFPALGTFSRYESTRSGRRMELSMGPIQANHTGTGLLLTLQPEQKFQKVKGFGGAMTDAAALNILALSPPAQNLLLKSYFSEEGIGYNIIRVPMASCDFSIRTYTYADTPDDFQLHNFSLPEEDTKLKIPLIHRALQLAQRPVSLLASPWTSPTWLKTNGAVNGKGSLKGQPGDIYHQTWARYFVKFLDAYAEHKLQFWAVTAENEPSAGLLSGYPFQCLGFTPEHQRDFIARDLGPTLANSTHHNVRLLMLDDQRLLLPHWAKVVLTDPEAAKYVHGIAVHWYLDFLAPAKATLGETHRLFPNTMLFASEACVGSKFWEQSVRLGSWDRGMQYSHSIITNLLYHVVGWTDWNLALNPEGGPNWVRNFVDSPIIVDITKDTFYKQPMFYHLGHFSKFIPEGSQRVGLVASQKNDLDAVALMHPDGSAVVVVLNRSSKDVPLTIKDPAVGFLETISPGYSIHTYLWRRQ
# Procedure, shortened: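 Compounds titrated from 0.6 nM upwards against 0.2 nM enzyme in pH 5.9 citric acid/KH2PO4, taurocholate, tween-20; blue fluorogenic substrate 80 uM, 40 min room temperature, stopped and read Ex 365/Em 440 for AC50.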
# [2] = AP1 Signaling Pathway (AID 357; active means well fitted curve in either direction with a large enough effect, not every such curve was filed as active; further: on the % scale 0 is the no-effect control and ±100 the full control effect); conditions: ME-180 AP-1-bla reporter, EGF-induced, beta-lactamase ratio, 5 h; at 7.69 µM (top of the series) unless noted
# Procedure, shortened: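 AP-1-bla ME-180 cells with beta-lactamase reporter under AP-1 response element, stimulated with EC50 EGF; compounds titrated, 5 hours at 37 degrees Celsius. CCF4 read at 460/530 nm ratio; positive and negative modulators judged by AC50.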
# [3] = target: Cytochrome P450 1A2 (Homo sapiens) (UniProt P05177); assay: p450-cyp1a2 (AID 410; calls by dose curve; further: potency means the concentration at half of the fitted maximal effect); conditions: recombinant CYP1A2, luciferin-ME demethylation, luminescence; series mostly up to 57 µM
# Chain of Cytochrome P450 1A2 (Homo sapiens) (P05177 whole entry, looked up): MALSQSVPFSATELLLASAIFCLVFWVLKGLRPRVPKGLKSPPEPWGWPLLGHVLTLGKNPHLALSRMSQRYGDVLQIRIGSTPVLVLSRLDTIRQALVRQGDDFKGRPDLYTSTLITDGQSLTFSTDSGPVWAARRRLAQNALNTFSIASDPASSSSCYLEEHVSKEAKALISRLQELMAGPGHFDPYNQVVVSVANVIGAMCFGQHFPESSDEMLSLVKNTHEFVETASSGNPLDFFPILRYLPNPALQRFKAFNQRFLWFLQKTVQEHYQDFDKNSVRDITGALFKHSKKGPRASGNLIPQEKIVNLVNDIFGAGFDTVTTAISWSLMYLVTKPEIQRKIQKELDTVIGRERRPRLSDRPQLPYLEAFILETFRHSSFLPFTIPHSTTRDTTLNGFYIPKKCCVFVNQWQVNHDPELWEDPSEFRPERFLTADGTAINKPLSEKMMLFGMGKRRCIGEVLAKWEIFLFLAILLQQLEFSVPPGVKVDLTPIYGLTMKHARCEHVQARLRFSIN
# Procedure, shortened: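 Inhibition was calculated relative to 57 uM furafylline (full inhibition). The reaction used human CYP1A2 at 20nM with Luciferin-ME at its Km, 100uM, driven by an NADPH-regenerating system for 60 min at room temperature.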
# [4] = NFAT Signaling Pathway (AID 444; active means well fitted curve in either direction with a large enough effect, not every such curve was filed as active;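 further: carbachol stimulus at about its EC50 of 1 µM final; on the % scale 0 is the no-effect control and ±100 the full control effect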); conditions: Jurkat NFAT-bla M1, carbachol, beta-lactamase ratio, 5 h; at 7.69 µM (top of the series) unless noted
# Procedure, shortened: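 Jurkat cells carrying an NFAT-driven β-lactamase reporter and co-transfected muscarinic M1 receptor were treated with compound plus carbachol (1 uM final, an EC50 level) for 5 h at 37 °C. CCF4 loading followed for 1 h at RT; 460/530 nm ratio gave %activity.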
# [5] = Stat Signaling Pathway (AID 446; active means well fitted curve in either direction with a large enough effect, not every such curve was filed as active;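 further: ME-180 cervical cancer cells given 40 pM IL-6 alongside compound; SIE-controlled beta-lactamase reporter measured as 460/530 nm FRET emission ratio; on the % scale 0 is the no-effect control and ±100 the full control effect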); conditions: ME-180 SIE beta-lactamase reporter, IL-6 stimulated, 5 h; at 7.69 µM (top of the series) unless noted
# Procedure, shortened: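 ME-180 SIE-bla cells; overnight plating; cpd + IL-6 40 pM, 5 h, 37 C; LiveBLAzer 2.5 h RT; 460/530 nm emission ratio. Normalized to 300 pM IL-6 and 125 nM JAK inhibitor controls.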
# [6] = target: Glucocorticoid receptor (Homo sapiens) (UniProt P04150); assay: GR-GFP Redistribution (AID 450;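 active means compounds whose dose series gives a full or clear partial fitted curve of increased nuclear translocation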; further: potency means the concentration at half of the fitted maximal effect); conditions: U2OS GR-GFP nuclear translocation, laser cytometry, 2 h
# Chain of Glucocorticoid receptor (Homo sapiens) (P04150 whole entry, looked up, the tested form may be a part): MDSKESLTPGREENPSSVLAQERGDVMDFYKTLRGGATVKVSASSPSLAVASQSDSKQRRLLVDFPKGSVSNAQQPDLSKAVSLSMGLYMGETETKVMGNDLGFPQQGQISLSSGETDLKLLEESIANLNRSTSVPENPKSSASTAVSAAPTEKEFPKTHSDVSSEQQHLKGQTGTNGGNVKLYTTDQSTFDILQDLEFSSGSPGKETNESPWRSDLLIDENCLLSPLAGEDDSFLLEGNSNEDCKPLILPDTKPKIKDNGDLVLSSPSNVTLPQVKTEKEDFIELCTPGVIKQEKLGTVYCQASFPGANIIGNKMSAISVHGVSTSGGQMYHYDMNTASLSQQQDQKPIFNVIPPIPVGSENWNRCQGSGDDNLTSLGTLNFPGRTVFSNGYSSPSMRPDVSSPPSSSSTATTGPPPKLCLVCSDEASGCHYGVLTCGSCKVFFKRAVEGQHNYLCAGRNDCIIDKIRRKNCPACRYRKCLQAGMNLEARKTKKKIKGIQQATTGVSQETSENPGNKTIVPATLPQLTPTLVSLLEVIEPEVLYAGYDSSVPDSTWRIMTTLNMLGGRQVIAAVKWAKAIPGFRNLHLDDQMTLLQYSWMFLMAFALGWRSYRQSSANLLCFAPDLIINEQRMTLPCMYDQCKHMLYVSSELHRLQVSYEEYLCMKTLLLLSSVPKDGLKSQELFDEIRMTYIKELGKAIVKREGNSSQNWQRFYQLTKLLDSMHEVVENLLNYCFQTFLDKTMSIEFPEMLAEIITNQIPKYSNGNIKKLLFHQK
# [7] = target: Glucocorticoid receptor (Homo sapiens) (UniProt P04150); assay: GR-EFC Redistribution (AID 451; calls by dose curve; further: potency means the concentration at half of the fitted maximal effect); conditions: CHO-K1 GR-EFC translocation, beta-gal luminescence, 2 h
# Procedure, shortened: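 CHO-K1 cells stably expressing nuclear-localized β-gal enzyme acceptor and GR fused C-terminally to the enzyme donor fragment; ligand-driven nuclear translocation restores β-gal by complementation. Compounds titrated up to 46 uM final, 2 h at 37 °C; luminescence read.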
# [8] = target: Mitogen-activated protein kinase 10 (Mus musculus) (UniProt Q61831); assay: JNK3 AlphaScreen Assay (AID 530; active means well fitted curve in either direction with a large enough effect, not every such curve was filed as active;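 further: kinase came from lysate of stimulated human HepG2 cells; signal reports phosphorylation of biotinylated GST-cJun 1-79 at Ser73 with 10 µM ATP; on the % scale 0 is the no-effect control and ±100 the full control effect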); conditions: JNK3 lysate, c-Jun phosphorylation; series mostly up to 57.1 µM
# Procedure, shortened: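 JNK3 came from HepG2 lysates pre-activated with IL-1beta and TNF-alpha and phosphorylated biotinylated GST-cJun (1-79) at 10 uM ATP, pH 7.6, room temperature. Compounds were titrated. AlphaScreen signal used anti-phospho-cJun (Ser73) antibody.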
# [9] = target: 3',5'-cyclic-AMP phosphodiesterase 4B (Homo sapiens) (UniProt Q07343); assay: qHTS Assay for Inhibitors of PDE-IV (AID 607; active means well fitted activation curve with a large enough effect in the main read-out, with a control signal flat, not every such curve was filed as active; further: potency means the concentration at half of the fitted maximal effect); conditions: HEK293 ACTOne CNG channel cells, membrane potential fluorescence; series mostly up to 22.9 µM
# Chain of 3',5'-cyclic-AMP phosphodiesterase 4B (Homo sapiens) (Q07343 whole entry, looked up): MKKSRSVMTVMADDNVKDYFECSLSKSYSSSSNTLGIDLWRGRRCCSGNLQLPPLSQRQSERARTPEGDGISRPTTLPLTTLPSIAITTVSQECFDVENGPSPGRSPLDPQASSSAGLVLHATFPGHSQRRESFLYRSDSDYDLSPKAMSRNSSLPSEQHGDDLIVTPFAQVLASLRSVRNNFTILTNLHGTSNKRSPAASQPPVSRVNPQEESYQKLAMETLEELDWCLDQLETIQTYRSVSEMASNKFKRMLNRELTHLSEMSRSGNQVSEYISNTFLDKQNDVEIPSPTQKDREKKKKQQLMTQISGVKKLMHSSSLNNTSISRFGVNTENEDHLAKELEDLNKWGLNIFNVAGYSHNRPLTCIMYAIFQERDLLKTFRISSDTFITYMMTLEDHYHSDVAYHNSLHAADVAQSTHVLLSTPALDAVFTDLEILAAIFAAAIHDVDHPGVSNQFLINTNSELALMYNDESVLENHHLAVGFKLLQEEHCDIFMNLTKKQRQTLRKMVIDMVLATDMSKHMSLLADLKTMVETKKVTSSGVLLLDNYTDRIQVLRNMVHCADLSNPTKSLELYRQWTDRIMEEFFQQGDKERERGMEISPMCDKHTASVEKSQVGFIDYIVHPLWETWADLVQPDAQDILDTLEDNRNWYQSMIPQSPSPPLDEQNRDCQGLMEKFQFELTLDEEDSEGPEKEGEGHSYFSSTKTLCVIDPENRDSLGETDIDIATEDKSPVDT
# Procedure, shortened: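 ACTOne HEK293 cells carry a modified cAMP-gated CNG channel and express endogenous PDE4; plated 1000 cells/well, compounds up to 22.9 uM final. Membrane-potential dye fluorescence (ex 535/em 590) was read; parental cells received 10 uM forskolin + 100 uM RO 20-1724.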
# [10] = target: Cytochrome P450 3A4 (Homo sapiens) (UniProt P08684); assay: qHTS Assay for Activators of Cytochrome P450 3A4 (AID 885); conditions: recombinant CYP3A4, Luciferin-PPXE luminescence, 60 min; series mostly up to 57.1 µM; further: nearly all actives have a fitted effect of over 65% in size
# Chain of Cytochrome P450 3A4 (Homo sapiens) (P08684 whole entry, looked up): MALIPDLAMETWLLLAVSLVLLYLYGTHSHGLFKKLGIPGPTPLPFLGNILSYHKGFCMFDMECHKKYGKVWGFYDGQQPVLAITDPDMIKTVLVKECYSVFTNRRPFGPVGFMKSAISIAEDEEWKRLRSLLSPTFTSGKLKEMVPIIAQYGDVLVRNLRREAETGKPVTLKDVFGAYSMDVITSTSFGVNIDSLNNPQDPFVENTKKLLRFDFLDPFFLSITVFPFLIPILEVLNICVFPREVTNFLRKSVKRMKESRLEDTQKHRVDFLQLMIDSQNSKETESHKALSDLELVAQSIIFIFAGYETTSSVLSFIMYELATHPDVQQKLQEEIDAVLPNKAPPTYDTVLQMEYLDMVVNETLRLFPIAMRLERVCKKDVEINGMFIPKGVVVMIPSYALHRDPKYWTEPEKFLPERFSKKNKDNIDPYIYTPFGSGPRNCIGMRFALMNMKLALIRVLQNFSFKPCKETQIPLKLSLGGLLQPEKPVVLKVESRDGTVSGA
# Procedure, shortened: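 20nM CYP3A4 + 25uM Luciferin-PPXE (=KM), 200mM KPO4; cpd 10 min RT; NADPH regen, 60 min RT; stop w/ detection buffer, 20 min; luminescence. Normalized to 57 uM ketoconazole.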
# [11] = target: Dual specificity protein kinase CLK4 (Homo sapiens) (UniProt Q9HAZ1); assay: qHTS Assay for Inhibitors of CDC-like Kinase 4 (Kinase-Glo Assay) (AID 1770); conditions: recombinant Clk4, Kinase-Glo ATP depletion luminescence; series mostly up to 66.7 µM; further: nearly all actives have a fitted effect of over 65% in size; further: potency means the concentration at half of the fitted maximal effect
# Chain of Dual specificity protein kinase CLK4 (Homo sapiens) (Q9HAZ1 whole entry, looked up): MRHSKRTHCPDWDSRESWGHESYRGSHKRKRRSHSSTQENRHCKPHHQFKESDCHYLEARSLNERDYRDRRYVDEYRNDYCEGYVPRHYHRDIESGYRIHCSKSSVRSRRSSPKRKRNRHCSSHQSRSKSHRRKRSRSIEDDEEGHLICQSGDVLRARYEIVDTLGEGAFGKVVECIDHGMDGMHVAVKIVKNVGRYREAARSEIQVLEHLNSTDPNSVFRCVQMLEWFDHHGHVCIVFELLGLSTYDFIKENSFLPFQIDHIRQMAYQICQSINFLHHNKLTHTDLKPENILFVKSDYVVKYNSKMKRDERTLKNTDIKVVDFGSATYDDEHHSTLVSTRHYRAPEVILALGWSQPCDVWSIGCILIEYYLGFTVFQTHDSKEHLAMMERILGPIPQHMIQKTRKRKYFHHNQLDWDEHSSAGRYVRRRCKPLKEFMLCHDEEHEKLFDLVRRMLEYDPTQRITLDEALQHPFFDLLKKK
# Procedure, shortened: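 Inhibition was judged from remaining ATP, measured by Ultra-Glo luciferase bioluminescence after Clk4 (25 nM) had acted on RS peptide at 1 uM ATP for 4.5 hours, room temperature.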
# [12] = target: Dual specificity protein kinase CLK4 (Homo sapiens) (UniProt Q9HAZ1); assay: qHTS Assay for Inhibitors of CDC-like Kinase 4 (ADP-Glo Assay) (AID 1771); conditions: recombinant CLK4, ADP-Glo luminescence; series mostly up to 80 µM; further: nearly all actives have a fitted effect of over 70% in size; further: potency means the concentration at half of the fitted maximal effect
# Procedure, shortened: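 Kinase reaction: Clk4 at 25 nM, RS repeat peptide substrate at 100 uM, ATP at 1 uM, 1 hr, room temperature. Product ADP detected as luciferase signal via ADP-Glo.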
# [13] = target: Dual specificity protein kinase CLK4 (Homo sapiens) (UniProt Q9HAZ1); assay: qHTS Assay for Inhibitors of CDC-like Kinase 4 (ADP-FP Assay) (AID 1795); conditions: Transcreener ADP fluorescence polarization; series mostly up to 50 µM; further: nearly all actives have a fitted effect of over 60% in size; further: potency means the concentration at half of the fitted maximal effect
# Procedure, shortened: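 Inhibition of ADP formation by 6.25 nM Clk4 is measured using 1 uM ATP and 100 uM RS repeat peptide over one hour. Produced ADP displaces a fluorescent tracer from antibody, lowering polarization.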
# [14] = target: Ubiquitin carboxyl-terminal hydrolase 1 (Homo sapiens) (UniProt O94782); assay: Inhibitors of USP1/UAF1: Pilot qHTS (AID 504865); conditions: purified USP1/UAF1, Ub-rhodamine cleavage fluorescence; series mostly up to 54.9 µM;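 further: rhodamine fluorescence freed from ubiquitin-rhodamine substrate followed over time; top concentration of the series differs between compounds; on the % scale 0 is the no-effect control and ±100 the full control effect; nearly all actives have a fitted effect of over 35% in size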
# Chain of Ubiquitin carboxyl-terminal hydrolase 1 (Homo sapiens) (O94782 whole entry, looked up): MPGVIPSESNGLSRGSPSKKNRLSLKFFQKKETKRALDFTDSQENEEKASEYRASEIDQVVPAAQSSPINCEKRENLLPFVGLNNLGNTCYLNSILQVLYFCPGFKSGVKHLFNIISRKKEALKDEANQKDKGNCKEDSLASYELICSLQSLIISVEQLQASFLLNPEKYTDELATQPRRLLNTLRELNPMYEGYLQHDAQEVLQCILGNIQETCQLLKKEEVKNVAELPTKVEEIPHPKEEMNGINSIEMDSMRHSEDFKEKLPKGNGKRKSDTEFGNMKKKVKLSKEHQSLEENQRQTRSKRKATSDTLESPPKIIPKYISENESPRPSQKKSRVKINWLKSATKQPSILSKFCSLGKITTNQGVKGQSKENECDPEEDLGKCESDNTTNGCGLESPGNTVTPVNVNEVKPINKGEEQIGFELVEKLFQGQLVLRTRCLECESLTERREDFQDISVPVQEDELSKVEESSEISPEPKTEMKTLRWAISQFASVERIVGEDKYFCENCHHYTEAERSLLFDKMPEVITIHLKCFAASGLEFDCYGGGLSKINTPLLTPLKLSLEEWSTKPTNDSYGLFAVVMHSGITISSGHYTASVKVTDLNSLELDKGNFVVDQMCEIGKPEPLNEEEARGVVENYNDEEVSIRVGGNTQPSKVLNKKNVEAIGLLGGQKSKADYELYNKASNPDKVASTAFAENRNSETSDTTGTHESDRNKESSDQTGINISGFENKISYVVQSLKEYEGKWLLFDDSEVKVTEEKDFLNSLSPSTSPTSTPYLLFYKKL
# Procedure, shortened: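 Kinetic fluorescence assay: 1nM USP1/UAF1, 15 min compound preincubation, then 150nM Ub-Rho; 480/540 nm.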
# [15] = Primary qHTS for small molecule stabilizers of the endoplasmic reticulum resident proteome: Secreted ER Calcium Modulated Protein (SERCaMP) assay (AID 1508630); conditions: SH-SY5Y GLuc-SERCaMP (Gaussia luciferase released on ER calcium loss) secretion, thapsigargin, luminescence; series mostly up to 38.4 µM; further: on the % scale 0 is the no-effect control and ±100 the full control effect
# Procedure, shortened: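 GLuc-SERCaMP-expressing SH-SY5Y cells, pretreated 16 h with compound, are challenged with thapsigargin to empty ER calcium stores; after 4 h, coelenterazine is added directly to the medium and luminescence is imaged.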
# [16] = target: Cytochrome P450 2C9 (Homo sapiens) (UniProt P11712); assay: qHTS Assay for Inhibitors and Substrates of Cytochrome P450 2C9 (AID 883); conditions: recombinant CYP2C9, luciferin-H luminescence, 60 min; series mostly up to 57.1 µM; further: potency means the concentration at half of the fitted maximal effect; nearly all actives have a fitted effect of over 60% in size
# Procedure, shortened: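 CYP2C9 deoxyluciferin hydroxylation, 37C, 60 min with NADPH regeneration; 10nM enzyme, 100uM Luciferin-H (KM). Glo detection reagent stopped reaction; luminescence normalized to sulphaphenazole (57uM) full inhibition.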
# [17] = target: Cytochrome P450 3A4 (Homo sapiens) (UniProt P08684); assay: qHTS Assay for Inhibitors and Substrates of Cytochrome P450 3A4 (AID 884); conditions: recombinant CYP3A4, Luciferin-PPXE luminescence; series mostly up to 57.1 µM; further: potency means the concentration at half of the fitted maximal effect; nearly all actives have a fitted effect of over 50% in size
# Procedure, shortened: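 20 nM human CYP3A4 with 25 uM Luciferin-PPXE (at KM) in 200 mM KPO4, preincubated 10 min with compound; NADPH regeneration started a 60 min RT reaction. Luciferin detected by luminescence, normalized to 57 uM ketoconazole as full inhibition.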
# [18] = target: Cytochrome P450 2C19 (Homo sapiens) (UniProt P33261); assay: qHTS Assay for Inhibitors and Substrates of Cytochrome P450 2C19 (AID 899); conditions: recombinant CYP2C19, luciferin-H EGE luminescence; series mostly up to 57.1 µM; further: potency means the concentration at half of the fitted maximal effect; nearly all actives have a fitted effect of over 60% in size
# Chain of Cytochrome P450 2C19 (Homo sapiens) (P33261 whole entry, looked up): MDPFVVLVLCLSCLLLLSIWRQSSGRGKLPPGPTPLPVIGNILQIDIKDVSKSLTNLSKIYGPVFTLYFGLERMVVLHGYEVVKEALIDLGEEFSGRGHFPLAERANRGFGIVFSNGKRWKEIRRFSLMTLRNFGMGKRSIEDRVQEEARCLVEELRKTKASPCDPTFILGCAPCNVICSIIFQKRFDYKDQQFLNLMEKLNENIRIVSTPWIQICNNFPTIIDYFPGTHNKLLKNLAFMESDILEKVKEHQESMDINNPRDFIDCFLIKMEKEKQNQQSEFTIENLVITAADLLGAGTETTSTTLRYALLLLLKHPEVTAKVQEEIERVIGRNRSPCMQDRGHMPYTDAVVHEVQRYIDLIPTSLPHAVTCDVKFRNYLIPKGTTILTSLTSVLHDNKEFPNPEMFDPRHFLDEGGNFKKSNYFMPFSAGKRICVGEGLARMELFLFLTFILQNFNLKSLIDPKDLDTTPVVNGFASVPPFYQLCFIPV
# Procedure, shortened: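 In 50mM KPO4, the reaction held 5nM enzyme and KM-level (10uM) Luciferin-H EGE; it ran 60 min at 37C after NADPH regeneration and a 10 min compound preincubation. Luminescence values were scaled to 57uM ketoconazole as complete inhibition.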
# [19] = target: Cytochrome P450 2D6 (Homo sapiens) (UniProt P10635); assay: qHTS Assay for Inhibitors and Substrates of Cytochrome P450 2D6 (AID 891); conditions: recombinant CYP2D6, luciferin-ME EGE luminescence; series mostly up to 57.1 µM; further: potency means the concentration at half of the fitted maximal effect; nearly all actives have a fitted effect of over 60% in size
# Procedure, shortened: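 Human CYP2D6 (5 nM) with 30 uM Luciferin-ME EGE (at Km) in 100 mM KPO4, compound preincubated 10 min, then NADPH regeneration system for 60 min at room temperature. Luciferin read by luminescence; normalized to 1.43 uM quinidine.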
Compound,Potency [1] [µM],"activity change, negative = inhibition [2] [%]",Potency [3],"activity change, negative = inhibition [4] [%]","activity, negative = inhibition [5] [%]",Potency [6] [µM],Potency [7] [µM],Potency [8],Potency [9],Potency [10],Potency [11],Potency [12],Potency [13],Potency [14],outcome [15],Potency [16],Potency [17],Potency [18],Potency [19]
CN(C)C(=O)c1ccc(-c2nccc(NCc3ccccc3)n2)cc1,> 11.4,-2.34,15.8 µM (active),15.6,-5.63,> 46,> 46,inactive,inactive,inactive,inactive,inactive,inactive,inactive,inactive,,,,
c1ccc(CNc2nc(-c3ccc4c(c3)OCO4)nc3ccccc23)cc1,> 11.4,-7.19,0.501 µM (active),-23.9,-13,> 46,> 46,inactive,,inactive,inactive,inactive,inactive,inactive,inactive,,,,
COc1ccccc1CCn1c(=O)c(-c2ccc(F)c(F)c2)nc2cncnc21,> 11.4,-18.1,2 µM (active),1.01,10.7,> 9.22,> 46,inactive,,inactive,inactive,inactive,inactive,inactive,inactive,6.31 µM (active),3.16 µM (active),1.26 µM (active),
O=c1c(-c2cccc(Cl)c2)nc2cncnc2n1C1CC1,> 11.4,-20.9,0.631 µM (active),-7.65,-4.14,> 9.22,> 46,inactive,inactive,inactive,inactive,inactive,inactive,inactive,inactive,,,,
COCCn1c(=O)cnc2cnc(Oc3cccc(Cl)c3)nc21,> 11.4,1.86,3.16 µM (active),2.09,-13.2,> 9.22,> 46,inactive,inactive,inactive,inactive,inactive,inactive,inactive,inactive,,,,
COc1ncc2nc(-c3ccc(F)cc3)c(=O)n(Cc3ccc(F)cc3)c2n1,> 11.4,1.72,1.58 µM (active),-1.74,-13.2,> 9.22,> 46,inactive,inactive,inactive,inactive,inactive,inactive,inactive,inactive,,,,
CN(C)Cc1ccccc1-c1nc(NC2CC2)c2ccccc2n1,> 11.4,1.1,5.01 µM (active),-22.4,7.64,> 46,> 46,inactive,,inactive,inactive,inactive,inactive,inactive,inactive,,,,3.98 µM (active)
O=c1cnc2cnc(Nc3ccccc3)nc2n1CCc1ccccc1,> 11.4,-13.5,3.16 µM (active),9.72,-12.1,> 9.22,> 46,inactive,2.51 µM (active),,0.199 µM (active),0.316 µM (active),0.0891 µM (active),inactive,inactive,,,2 µM (active),
COc1ccc(-n2c(=O)c(-c3cccc(Cl)c3)nc3cncnc32)cc1,> 11.4,-20.5,1 µM (active),-14.1,-4.36,> 9.22,> 46,inactive,inactive,inactive,inactive,inactive,inactive,inactive,inactive,,,,
Cc1cnc(CNc2ncnc3ccc(-c4ccc5c(c4)OCO5)cc23)cn1,> 11.4,-18.1,0.398 µM (active),14.2,-16.2,> 46,> 46,,inactive,inactive,0.282 µM (active),0.398 µM (active),0.224 µM (active),inactive,inactive,,2.51 µM (active),,
